PNC assembly inh – High Content Assay for Compounds that inhibit the Assembly of the Perinucleolar Compartment | PC3M PTB-GFP, PNC prevalence imaging, 16 h; active compounds read low | activity change (PNC), negative = inhibition, % at 10 µM | 140,000 tested, 3.1% active;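 active means readout at or below -70, meaning at least 70% loss of cells showing the perinucleolar compartment, a nuclear body marking cancer cells; inconclusive means readout between -30 and a set limit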
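PC3M cells stably expressing PTB-GFP, 750–1000 cells/well, treated 16 h at 37 °C with compound (23 nl of library stock), in duplicate. After paraformaldehyde fixation and Hoechst stain, imaged at 20x; PNC prevalence scored by image analysis.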
HPGD block – qHTS Assay for Inhibitors of HPGD (15-Hydroxyprostaglandin Dehydrogenase); 15-hydroxyprostaglandin dehydrogenase [NAD(+)] (Homo sapiens), P15428; purified HPGD, NADH fluorescence kinetic, PGE2 substrate; Potency, µM, usual class: inhibitors; 150,000 tested, 4.3% active; AID 894, 2007
Target sequence (P15428 whole entry, looked up): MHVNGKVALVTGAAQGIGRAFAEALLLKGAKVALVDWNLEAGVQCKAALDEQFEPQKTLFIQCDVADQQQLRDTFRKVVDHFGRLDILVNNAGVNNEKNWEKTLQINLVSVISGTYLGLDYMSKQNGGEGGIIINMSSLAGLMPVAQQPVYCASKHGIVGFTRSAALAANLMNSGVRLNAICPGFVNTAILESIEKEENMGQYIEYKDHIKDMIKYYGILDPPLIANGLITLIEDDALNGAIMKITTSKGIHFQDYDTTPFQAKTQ
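NADH formation kinetics: reaction with 30 uM PGE2 and 1 mM NAD+ (final), 20 nM enzyme, Tris-HCl pH 8 with Tween 20, after 15 min compound preincubation at room temperature. Fluorescence change, last versus first of five reads.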
IMPase Li inh – qHTS Assay for Identifying the Cell-Membrane Permeable IMPase Inhibitors: Potentiation with Lithium | Potency, µM (top dose mostly 59.4 µM), most hits filed as inhibitors | CHO-M1 cells, IP1 TR-FRET (IP-One), carbachol + lithium | 210,000 tested, 0.35% active; active means well fitted inhibition curve with a large enough effect; inconclusive means small, poorly fitted or top-dose-only effect; inactive means no such curve, though single readings can be large or run the other way;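 further: IP1 builds up when IMPase is blocked and the TR-FRET signal falls; nearly all actives have a fitted effect of over 50% in size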
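CHO cells stably expressing M1 receptor (2000/well) were cultured 16–30 h, then exposed to compounds with a small lithium addition for 30 min at 37C. IP1 was measured by TR-FRET competition; AC50 from Hill fits.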
IMPase inh – qHTS Assay for Identifying the Cell-Membrane Permeable IMPase Inhibitors | 120,000 tested, under 10 active | AID 901, 2007 | inhibition (IP1 accumulation), % at 46.1 µM | CHO-M1 cells, IP1 accumulation, HTRF TR-FRET ratio; active means well fitted curve in the direction sought with a large enough effect in the signal ratio, not every such curve was filed as active; inconclusive means small, poorly fitted or top-dose-only effect, or a change in a side signal; inactive means no such curve, though single readings can be large or run the other way; the % refers to the signal ratio;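 further: cells stimulated with carbachol in lithium chloride buffer; higher means more IMPase inhibition seen as more IP1 and lower FRET ratio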
Target sequence (P97697 whole entry, looked up): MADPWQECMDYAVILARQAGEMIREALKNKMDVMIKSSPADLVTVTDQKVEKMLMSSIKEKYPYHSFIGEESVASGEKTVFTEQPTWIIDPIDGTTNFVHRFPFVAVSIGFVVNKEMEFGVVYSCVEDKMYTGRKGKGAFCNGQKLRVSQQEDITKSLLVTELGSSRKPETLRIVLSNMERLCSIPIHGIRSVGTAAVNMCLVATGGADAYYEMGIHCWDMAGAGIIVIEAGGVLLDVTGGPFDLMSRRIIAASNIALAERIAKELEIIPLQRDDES
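Elevated IP1 in lysates lowers TR-FRET signal (665/620 ratio and 620 channel reported). Cells were CHO-M1, given carbachol (50 uM as added) plus 50mM LiCl, pH 7.4, 30 min, 37C; compounds titrated up to 46 uM; AC50 by Hill equation.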
ALDH1A1 inh – qHTS Assay for Inhibitors of Aldehyde Dehydrogenase 1 (ALDH1A1) | Aldehyde dehydrogenase 1A1 (Homo sapiens), P00352 | 220,000 tested, 7.3% active | Purified ALDH1A1, NADH fluorescence, propionaldehyde substrate | Potency, µM (top dose mostly 75.3 µM), usual class: inhibitors
Each line names hits and unclear results; the compound was inactive in the other large screens; ! = not confirmed by another sample. Hits are enriched below; roughly 11% of the tested compounds scored in any of these assays. Unless noted, the call rests on the fitted dose curve; in most records, active means well fitted inhibition curve with a large enough effect (not every such curve was filed as active); inconclusive means small, poorly fitted or top-dose-only effect, or another doubt; inactive means no such curve, though single readings can be large or run the other way.

CC1(C)CC(=O)C(N=Nc2ccc(OC(F)F)cc2)=C(O)C1	ALDH1A1 inh 1.41µM (no result: PNC assembly inh, HPGD block, IMPase inh)
O=C(OCC(=O)N1CCN(c2ccccc2)CC1)c1ccco1	ALDH1A1 inh 2.2µM
COc1cc(/C=N/O)cc(Br)c1OCC(=O)NCc1ccccc1	PNC assembly inh inconclusive, HPGD block 14µM, ALDH1A1 inh inconclusive (no result: IMPase inh)
CC1CCN(C(c2ccc(N(C)C)cc2)c2nnnn2Cc2ccccc2)CC1 (configuration not stated)	ALDH1A1 inh 8.9µM
COc1ccc(N2C(=O)CC(N3CCN(c4ccccc4F)CC3)C2=O)cc1 (configuration not stated)	PNC assembly inh -97, ALDH1A1 inh inconclusive
CN(C)C=Nc1ccc2nn(-c3ccccc3)nc2c1	HPGD block inconclusive, IMPase Li inh 12.6µM, ALDH1A1 inh inconclusive
N#CCN1CCC(c2cc(-c3ccco3)n[nH]2)CC1	IMPase Li inh inconclusive, ALDH1A1 inh 22µM (no result: PNC assembly inh, HPGD block, IMPase inh)
CC(C)c1ccc(CNc2c([N+](=O)[O-])c(=O)oc3ccccc23)cc1	none (no result: PNC assembly inh, HPGD block, IMPase inh)
Cc1nn(C(C)c2n[nH]c(=S)n2-c2cccc(Cl)c2)c(C)c1[N+](=O)[O-] (configuration not stated)	HPGD block 22µM
CCOc1cc(CNc2ccc(CNc3ncn[nH]3)cc2)ccc1OCc1ccccc1	PNC assembly inh inconclusive (no result: IMPase inh)
O/N=C(\c1ccc(Cl)cc1)c1cc2ccccc2o1	PNC assembly inh inconclusive, HPGD block 25µM
N#Cc1cn(-c2ccccc2)nc1-c1ccco1	ALDH1A1 inh 28.2µM
CCOc1cccc(C(=O)Nc2ccc(N3CCN(S(C)(=O)=O)CC3)cc2)c1	none
O=C(CSc1ccc(-c2ccco2)nn1)NC1CCCC1	ALDH1A1 inh 35µM (no result: PNC assembly inh, HPGD block, IMPase inh)
Cn1ncc2c(Cl)ncnc21	none (no result: PNC assembly inh, IMPase inh)
COc1ccc(N2C(=O)C(=O)/C(=C(/O)c3ccc(C)cc3)C2c2cccnc2)cc1 (configuration not stated)	IMPase Li inh inconclusive, ALDH1A1 inh 7.9µM (no result: IMPase inh)
Cc1nc(NCc2ccccc2)c2nc(-c3ccccc3)n(CCN3CCCC3)c2n1	HPGD block inconclusive, ALDH1A1 inh inconclusive (no result: PNC assembly inh, IMPase inh)
Cc1c2ccccc2c(CSC(=N)N)c2ccccc12	HPGD block inconclusive, ALDH1A1 inh 14.1µM! (no result: PNC assembly inh, IMPase inh)
COCCCN1C(=O)C(=O)/C(=C(/O)c2ccc(OC(C)C)c(C)c2)C1c1ccncc1 (configuration not stated)	IMPase Li inh 10µM
CC(=O)NC1C(=O)N=C(SCC(=O)Nc2c(C)cccc2C)NC1=O (configuration not stated)	ALDH1A1 inh inconclusive (no result: PNC assembly inh, HPGD block, IMPase inh)
COc1ccc(CNC(=O)COC(=O)c2ccccn2)cc1	ALDH1A1 inh 25µM (no result: PNC assembly inh, HPGD block, IMPase inh)
CCNc1ncc2nc(-c3ccccc3)c(=O)n(C[C@H]3CCCO3)c2n1	ALDH1A1 inh inconclusive (no result: PNC assembly inh, HPGD block, IMPase inh)
O=C(CCCSc1nc(-c2ccco2)cc(C(F)(F)F)n1)Nc1ccc2c(c1)OCO2	HPGD block 20µM, ALDH1A1 inh 16µM
Cn1c(SCC(=O)N/N=C/C=C/c2ccccc2[N+](=O)[O-])nc2ccccc21	ALDH1A1 inh inconclusive (no result: IMPase inh)
COc1ccc(-c2n[nH]c(C)c2-c2cnn(-c3ccccc3)c2)c(O)c1C	none
CC1CCN(C(=S)c2cn(Cc3ccccc3F)c3ccccc23)CC1	ALDH1A1 inh 14µM
Cc1nn(-c2ccccc2)c(NC(=O)c2cccs2)c(-c2ccccc2)c1=O	PNC assembly inh inconclusive (no result: IMPase inh)
Cc1ccc(/C(O)=C2/C(=O)C(=O)N(CCCn3ccnc3)C2c2ccccn2)cc1 (configuration not stated)	none
O=Cc1cn(-c2ccccc2)nc1-c1ccc2c(c1)OCCO2	PNC assembly inh inconclusive, ALDH1A1 inh 17.8µM
Cc1ccc(NC(=S)NCCc2ccccc2)nc1	ALDH1A1 inh 10µM (no result: PNC assembly inh, HPGD block, IMPase inh)
Cc1cccc(-n2c(-c3csc(C(C)C)c3)n[nH]c2=S)c1	HPGD block inconclusive, ALDH1A1 inh 16µM
CC1(c2ccccc2)CC(C)(C)N(C(=O)c2ccccc2Cl)c2ccccc21 (configuration not stated)	none (no result: PNC assembly inh, HPGD block, IMPase Li inh, ALDH1A1 inh)
O=C(N/N=C/c1cnc(N2CCOCC2)s1)c1ccccc1	none (no result: PNC assembly inh, HPGD block, IMPase inh)
O=C(OCc1cc2ccccc2[nH]c1=O)c1ccccc1	none
c1coc(-c2cc(C3CCNCC3)[nH]n2)c1	none (no result: PNC assembly inh, HPGD block, IMPase inh)
O=C(NNC(=O)c1cc(OCC(F)(F)F)ccc1OCC(F)(F)F)c1cccc(C(F)(F)F)c1	PNC assembly inh -84

Assay outcomes as filed in PubChem.
